# The campaign covered roughly 52,000 compounds. About 4,300 (8.3%) were called active. The sample as a whole holds a higher share of actives than the screen did. Unmarked numbers belong to inactive results. No stated cut-off is given here; in the data, active means survival mostly below about 52% (no sharp cut-off); inactive means mostly above about 56%.
# Tested on: DeltatarO mutant
# Assay: growth inhibition of S. aureus wild type versus tarO mutant, primary screen, teichoic acid synthesis inhibitors, RN4220, OD600 (AID 463173)
# Conditions: OD600, 18 h, stronger effect = lower value, screened at 18.75 µg/mL (by protocol)
row,SMILES,survival
1,CCC(CC)C(=O)Nc1cccc(-c2nc3ccccc3s2)c1,53%
2,O=C(NCCc1ccc(Cl)cc1)C1CCN(c2ncnc3c2nc2n3CCCCC2)CC1,89%
3,O=C(Nc1nnc(S(=O)(=O)N2CCCc3ccccc32)s1)c1ccccc1Cl,28% (active)
4,O=C(/C=N/O)NCCN1CCCCC1,98%
5,O=C(CSc1oc(-c2ccc(F)cc2)nc1S(=O)(=O)c1ccccc1)c1ccc(Cl)cc1,55%
6,COc1ccccc1Cn1cc(C(=O)c2ccccc2)c(=O)c2cc(OC)c(OC)cc21,23% (active)
7,CCCCN(C)C(=O)Cn1cnc2sc(C)c(S(=O)(=O)N3CCN(c4ccccc4OC)CC3)c2c1=O,70%
8,CCOC(=O)N1CCN(Cc2nc3cc(NC(=O)CC)ccc3n2C(C)C)CC1,100%
9,COc1cccc(-c2nc(S(=O)(=O)c3ccc(C)cc3)c(N3CCCCCC3)o2)c1,55%
10,O=C(NC1CC(=O)N(c2ccc(F)cc2)C1)C(c1ccccc1)c1ccccc1 (centres undefined),124%
11,CN(C)S(=O)(=O)n1cc(/C=C(\NC(=O)c2ccccc2)C(=O)NCCCn2ccnc2)c2ccccc21,104%
12,COc1ccc2c(C)cc(SCC(=O)Nc3nsc(-c4ccc(C(C)(C)C)cc4)n3)nc2c1,56%
13,Cc1ccc(Cl)cc1NC(=O)Cn1c(=O)c(CNc2ccccc2)cc2cc3c(cc21)OCCO3,95%
14,Cc1ccc(-c2ccc(C#N)c(=O)n2CC(=O)N2CCNC(=O)C2(C)C)cc1,88%
15,CC(C)NC(=O)c1nn(C)c2c1CS(=O)(=O)c1ccccc1-2,51% (active)
16,Cc1ccc(CN2C(=O)CN(C3CCCCCC3)C(=O)C2c2ccc(F)cc2)cc1 (centres undefined),6% (active)
17,CCCCN(CC)c1nc(-c2ccccc2F)nc2ccccc12,94%
18,CCOC(=O)c1ccc(CN(Cc2ccccc2C)S(=O)(=O)c2ccc(F)c(C)c2)cc1,80%
19,COc1ccc(-c2nc(S(=O)(=O)c3ccc(C)cc3)c(NCc3ccccc3)o2)cc1,67%
20,O=C(Nc1nnc(S(=O)(=O)N2CCOCC2)s1)c1cccc(Br)c1,42% (active)
21,O=C(Cn1cc(SCc2ccc(C(F)(F)F)cc2)c2ccccc21)N1CCOCC1,85%
22,COC(=O)c1cc2oc(C)cc2n1CC(=O)Nc1ccc(OC)c(OC)c1,131%
23,CCOCCn1ccc2c(OCC(=O)Nc3cc(C)cc(C)c3)cccc2c1=O,83%

row,SMILES,survival
1,Cn1c(=O)c2c(-c3ccc(Cl)cc3)n(Cc3ccccc3)cc2n(C)c1=O,40% (active)
2,O=C(c1noc2c1CCCCC2)N1CCN(c2cccc(C(F)(F)F)c2)CC1,0% (active)
3,CCOC(=O)c1c(NC(=O)CCCOc2ccc(C)cc2)sc2c1CCC(C)C2 (centres undefined),10% (active)
4,COc1cc(OC)cc(C(=O)Nc2cc(-c3nc4ccccc4s3)ccc2OC)c1,42% (active)
5,CC(C)CCNC(=O)Nc1ccc2c(c1)N(Cc1ccccc1)C(=O)c1ccccc1S2,79%
6,CC1CCN(CC(=O)O)CC1,99%
7,COc1ccc(NC(=O)CCSc2nc(-c3ccc(OC)cc3)cc(C(F)(F)F)n2)cc1,70%
8,COc1ccc(N2CCN(S(=O)(=O)c3ccc(C4CCCCC4)cc3)CC2)cc1,79%
9,Cc1ccc(-c2nnn3c2nc(NCC(C)c2ccccc2)c2ccccc23)cc1 (centres undefined),91%
10,COc1cc2ccccc2cc1C(=O)Nc1ccc(Cl)c(-c2nc3ccccc3o2)c1,40% (active)
11,CCOCCc1nnc(NC(=O)C(=O)c2cc(C)n(-c3cccc(C)c3)c2C)s1,65%
12,Cc1ccc(CNC(=O)c2ccc3c(c2)nc2n3CCCC2)cc1,86%
13,CCOC(=O)CC(=O)CSc1nc2ccsc2c(=O)n1Cc1ccccc1,118%
14,CCOc1ccc(-c2c(C)nn3c(C)c(C(=O)NCCc4ccccc4)cnc23)cc1OCC,54%
15,O=C(O)C(Cc1c[nH]c2ccccc12)Nc1ncnc2c1oc1ccccc12 (centres undefined),76%
16,COc1ccc(CNC(=O)c2nc(SC(C)C)ncc2Cl)cc1,114%
17,COc1ccc(-n2ccnc(NCc3ccccc3Cl)c2=O)cc1OC,81%
18,O=C(Nc1c2c(nn1-c1ccc(Cl)cc1)CS(=O)(=O)C2)c1cccc(Cl)c1,71%
19,Cc1ccc(Cl)cc1N1CCN(C(=O)C2CCN(S(=O)(=O)c3c(C)noc3/C=C/c3ccccc3F)CC2)CC1,72%
20,CCOC(=O)C1CCC(CN(Cc2ccc(OC)cc2)S(=O)(=O)c2ccc(F)c(C(=O)Nc3c(C)cccc3C)c2)CC1 (centres undefined),83%
21,Cn1cnc2c(=O)oc3ccc(S(=O)(=O)N4CCN(c5cccc(C(F)(F)F)c5)CC4)cc3c21,108%
22,CCOc1ccc(OCC)c(NC(=O)C2CCCN(S(=O)(=O)c3cc(Br)cc4c3N(C(=O)CC)CC4)C2)c1 (centres undefined),100%
23,Cc1nn(C)c2c1c(C(F)(F)F)cc(=O)n2CC(=O)NCCC(C)C,95%

row,SMILES,survival
1,COC(=O)c1ccccc1NC(=O)[C@H]1O[C@@H]2OC(C)(C)O[C@@H]2[C@H]2OC(C)(C)O[C@H]21,95%
2,Cc1c(C(=O)N(Cc2cccc(Cl)c2)Cc2ccco2)oc2ccccc12,40% (active)
3,CCOC(=O)c1cccc(NC(=O)N2CCOCC2)c1,80%
4,Cc1ccc(Cl)cc1N1CCN(C(=O)Cn2cnc3sc(C)c(S(=O)(=O)N4CCC(C)CC4)c3c2=O)CC1,47% (active)
5,CCc1ccc(NC(=O)CN2C(=O)C(c3ccc(F)cc3)=NC2(C)C)cc1,81%
6,Cc1cc(C)c(NC(=O)Cn2cnc3c(oc4ccccc43)c2=O)c(C)c1,69%
7,Cc1cc(C)cc(OCC(=O)N2CCC(c3nc4ccccc4s3)CC2)c1,85%
8,COc1ccc(-c2nn3c(=O)cc(CN4CCN(C(=O)Nc5ccc(C)c(Cl)c5)CC4)nc3s2)cc1,78%
9,CC(C)CS(=O)(=O)c1oc(-c2ccc(F)cc2)nc1S(=O)(=O)c1ccccc1,-4% (active)
10,Cc1nn2c(-c3ccco3)ccnc2c1-c1ccc(Br)cc1,81%
11,Cc1ccc(NC(=O)CSc2nnc(C)c(=O)[nH]2)cc1,70%
12,Cc1ccc(C(=O)NCCSc2c[nH]c3ccccc23)cc1C,46% (active)
13,Cc1ccc(OCCSc2nc3ccccc3n2CC(=O)NC(C)C)cc1,52%
14,CC(C)c1ccc2oc(-c3cccc(NC(=O)c4ccc5c(c4)OCCO5)c3)nc2c1,28% (active)
15,CCOC(=O)c1ccc(NC(=O)c2csc3c2CCCC3)cc1,36% (active)
16,Cc1nn(C(=O)c2ccccc2)c(C)c1S(=O)(=O)N1CCCCCC1,89%
17,CCOC(=O)c1noc2ncn(CC(=O)O)c(=O)c12,54%
18,Cc1ccc(CNC(=O)c2cc3c(s2)-c2ccccc2SC3)cc1,94%
19,O=C(NCCN1CCCC1)c1ccc(Cl)cc1,98%
20,Cc1ccc(C(=O)Nc2nnc(S(=O)(=O)N3CCOCC3)s2)cc1,68%
21,Cc1ccc(NC(=O)C2CCC(CNS(=O)(=O)c3cccc4nsnc34)CC2)c(Cl)c1 (centres undefined),47% (active)
22,Clc1cccc(-n2ncc3c(N4CCC(Cc5ccccc5)CC4)ncnc32)c1,83%
23,CCOC(=O)Cn1cnc2onc(-c3ccc(F)cc3)c2c1=O,141%

row,SMILES,survival
1,O=S(=O)(Nc1ccc(O)c(Sc2nc3ccccc3s2)c1)c1cc(Cl)ccc1Cl,-8% (active)
2,COc1ccc(NC(=O)C2CCCN2S(=O)(=O)c2ccc3nc(-c4ccccc4)[nH]c3c2)cc1 (centres undefined),77%
3,COc1cc2c(cc1NC(=O)COc1cc(C)ccc1C)oc1ccccc12,79%
4,COc1ccc(C(=O)NC(c2ccccc2Cl)c2cc(Cl)c3cccnc3c2O)cc1 (centres undefined),92%
5,COc1c(C)cc(Br)cc1C(=O)Nc1ccc(-c2nc3ncccc3o2)cc1,50%
6,O=C(O)CCc1ccc(-c2ccc(Br)cc2)n1-c1ccccc1O,64%
7,COc1cc(S(=O)(=O)NCCc2c(C)[nH]c3ccccc23)c(C)cc1C,56%
8,CCOc1ccc(/C=C/c2nc(C#N)c(N3CCN(CC)CC3)o2)cc1,70%
9,O=C(CCC(=O)N1Cc2ccccc2Oc2ncccc21)Nc1ccc(Cl)cc1,37% (active)
10,CCCCN(CC)CCNC(=O)Cn1cc2c(n1)-c1c(oc(C(=O)N3CCCC3)c1C)CC2,85%
11,COc1ccc(OC)c(NC(=O)N2CC3CCCN3c3ccccc32)c1 (centres undefined),89%
12,COc1ccc(CNC(=O)c2ccc(CSc3nc4ccncc4n3Cc3ccccc3F)cc2)cc1,62%
13,Cc1ccc2sc(N3CCN(C(=O)CCS(=O)(=O)c4ccc(Cl)cc4)CC3)nc2c1C,64%
14,CCOC(=O)c1c(Nc2ccccc2)nnc(-c2ccccc2)c1-c1ccccc1,6% (active)
15,CCOc1ccc(NC(=O)Cn2c(=O)oc3cc(S(=O)(=O)N4CCCCCC4)ccc32)cc1,75%
16,COc1cccc(-c2cnc(NCc3ccccc3Cl)n2C)c1,51%
17,COc1cc(NC(=O)Cn2c(=O)n(Cc3ccccc3)c(=O)c3oc4ccccc4c32)cc(OC)c1,85%
18,COC(=O)c1ccc(NC(=O)CC2C(=O)N(c3ccccc3)C(=O)N2Cc2ccc(F)cc2)cc1 (centres undefined),55%
19,CCc1ccc(NC(=O)CC2C(=O)N(c3cccc(C)c3)C(=O)N2Cc2cccc(OC)c2)cc1 (centres undefined),92%
20,Cc1ccn2c(Nc3ccccc3C)c(-c3ccc(N4CCOCC4)cc3)nc2c1,89%
